Screening results deposited in PubChem by National Center for Advancing Translational Sciences (NCATS).
Shown are actives, neighbours in structure and some others; about 10% of the full set was active somewhere.
CtBP-E1A inh = qHTS Assay for Inhibitors of the CtBP/E1A Interaction; AID 651724, 2012; 0.49% of 340,000 active; CtBP / adenovirus E1A interaction (AlphaScreen); activity change, % (no concentration beside the values); AlphaScreen GST-E1A/His-CtBP binding, 1536-well; stronger effect = lower value; in the data active = activity change below about -65%; inconclusive = mostly about -30% to -63%
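Homogeneous bead-based format: GST-tagged E1A captured on glutathione donor beads, His-tagged CtBP on nickel acceptor beads; compounds precede bead addition by 2 h at 37 °C.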
Six1-Eya2 blk = qHTS Assay for Inhibitors of the Six1/Eya2 Interaction; AlphaScreen GST-Six1/His-Eya2 binding, biochemical; stronger effect = lower value; activity change, % (test concentration not listed); 0.56% of 360,000 active; AID 651725, 2012; in the data active = activity change below about -65%; inconclusive = mostly about -30% to -63%
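Six1/Eya2 binding was read as AlphaScreen signal after compounds were pinned into GST-Six1 plus His-tagged Eya2 (5X stock 250/500 nM) in pH 8.0 Tris/NaCl/TCEP buffer, beads added, then incubated 1 h, 37 C, dark.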
BAZ2B block = qHTS Assay for Inhibitors of BAZ2B; Bromodomain adjacent to zinc finger domain protein 2B (Homo sapiens), Q9UIF8; AlphaScreen BAZ2B-H3K14Ac peptide displacement; Potency, µM (series often up to 114 µM), actives largely listed as inhibitors; 4.4% of 360,000 active; also: nearly all actives have a fitted effect of over 60% in size
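AlphaScreen displacement: compounds (up to 110uM) incubated 30 min at room temperature with a preformed 50 nM BAZ2B/50 nM biotinylated H3K14Ac peptide complex in PBS pH 7.4 with Tween-20. Donor and acceptor beads at 10 ug/mL final added, 20 min light-protected before reading.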
G9a inh = qHTS Assay for Inhibitors of Histone Lysine Methyltransferase G9a | Histone-lysine N-methyltransferase EHMT2 (Homo sapiens), Q96KQ7 | G9a H3K9 monomethylation, AlphaScreen, 2 h | Potency, µM (titrated, usually from 102 µM), actives largely listed as inhibitors | 8.8% of 350,000 active | AID 504332, 2011; also: nearly all actives have a fitted effect of over 75% in size
Target sequence (Q96KQ7 913-1193 limits assumed): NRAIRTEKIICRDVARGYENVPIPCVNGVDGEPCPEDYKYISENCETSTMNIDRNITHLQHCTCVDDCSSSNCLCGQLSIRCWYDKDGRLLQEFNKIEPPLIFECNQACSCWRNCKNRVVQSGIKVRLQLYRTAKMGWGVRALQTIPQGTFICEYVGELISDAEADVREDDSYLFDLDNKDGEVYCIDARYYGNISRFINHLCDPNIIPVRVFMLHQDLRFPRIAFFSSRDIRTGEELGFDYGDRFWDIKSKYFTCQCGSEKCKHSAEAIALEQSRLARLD
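Quantitative HTS format: methyltransferase activity on a biotin-tagged H3K9 peptide is measured by AlphaScreen, using a rabbit anti-monomethyl-H3K9 antibody with streptavidin donor and anti-IgG acceptor beads. Final levels are 20 nM enzyme, 500 nM peptide, 20 uM SAM; 2 h RT.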
HP1b chromo inh = HTS for Inhibitors of HP1-beta Chromodomain Interactions with Methylated Histone Tails. Chromobox protein homolog 1 (Homo sapiens), P83916. AlphaScreen HP1-beta / biotin-H3K9me3 peptide binding. Potency, µM (series often up to 114 µM), most hits filed as inhibitors. 0.56% of 390,000 active; also: nearly all actives have a fitted effect of over 70% in size
Target sequence (P83916 whole entry, looked up): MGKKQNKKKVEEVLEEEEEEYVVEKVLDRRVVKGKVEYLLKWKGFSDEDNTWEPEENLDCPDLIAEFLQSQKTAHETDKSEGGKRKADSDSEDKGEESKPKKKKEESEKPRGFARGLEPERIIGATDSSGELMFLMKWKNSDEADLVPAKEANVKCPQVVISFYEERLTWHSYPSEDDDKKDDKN
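Compound inhibition of the preformed complex between 50 nM HP1-beta and 50 nM biotinylated H3K9me3 peptide was read by AlphaScreen. Buffer was PBS pH 7.4 with 0.01% Tween-20. Incubations ran 30 min at room temperature, with 10 ug/mL donor/acceptor beads.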
JMJD2A Tudor = qHTS Assay for Inhibitors of JMJD2A-Tudor Domain. Potency, µM (titrated, usually from 114 µM), hits mostly inhibitors. Lysine-specific demethylase 4A (Homo sapiens), O75164. 4.4% of 390,000 active. AID 504339, 2011. AlphaScreen JMJD2A-Tudor / H3K4me3 peptide binding; also: nearly all actives have a fitted effect of over 50% in size
Numbers stand for hits; – = inactive; ? = inconclusive; · = not tested or not shown; ! = repeats disagree; [ ] = dose if it differs, or a comment. Unless noted, calls follow the shape of the dose curve; as a rule, active = well fitted inhibition curve with a large enough effect; inconclusive = small, poorly fitted or top-dose-only effect; inactive = no such curve, though single readings can be large or run the other way.

SMILES | CtBP-E1A inh | Six1-Eya2 blk | BAZ2B block | G9a inh | HP1b chromo inh | JMJD2A Tudor
COc1ccccc1CNC(=O)CSc1ccc(-c2ccccn2)nn1 | · | -67 | 8.9µM | – | – | 32µM
Cc1cc(/C=N/NC(=O)c2c(Br)cnn2C)c(C)n1-c1cccc(Br)c1 | – | – | 28µM | ? | ? | ?
COc1ccccc1N1CCN(Cc2cc(=O)oc3cc(C)ccc23)CC1 | – | – | · | · | · | ·
CCC(=O)N1N=C(c2ccc(C)cc2)CC1c1ccco1 (centres undefined) | – | – | – | 45µM | – | –
COc1cccc(/C(C#N)=C/c2c(-c3ccc(Cl)cc3)nc3c(C)cccn23)c1 | ? | – | ? | 10µM | ? | ?
Cc1ccc(NC(=S)NCc2ccc3[nH]c4c(c3c2)CCCC4)cc1 | – | – | 35.5µM | 44.7µM | ? | 50.1µM
CCOC(=O)C1CCN(C(=O)c2cccc(S(=O)(=O)Nc3ccc(C)cc3C)c2)CC1 | – | – | – | – | – | –
CCN(CC)c1ccc(/C=N/n2c(-c3ccccc3Br)n[nH]c2=S)cc1 | – | – | ? | 2.82µM | ? | ?
CCC1CCCCN1S(=O)(=O)c1ccc(NC(=O)c2nc(SC)ncc2Cl)cc1 (centres undefined) | · | · | – | – | – | –
CCOC(=O)N1CCN(CC(=O)c2ccc3c(c2)CCN3C(C)=O)CC1 | – | – | – | 31.6µM | – | –
CCOC(=O)c1c(NC(=O)C2CCCO2)sc(C)c1C (centres undefined) | – | – | – | – | – | –
COc1ccccc1-c1cncnc1N1CCN(C)CC1 | · | · | · | –[0.501 µM] | · | ·
Cc1ccc(S(=O)(=O)OCCC2=CC(=O)CCN2Cc2ccccc2)cc1 | – | – | · | · | – | –
COn1c(SC(C)C)nc2ccccc2c1=O | – | – | – | –[12.7 µM] | – | –
CCOc1ccc(S(=O)(=O)Nc2nc3ccccc3nc2Nc2ccc(N3CCOCC3)cc2)cc1 | – | – | 28.2µM | 10µM | ? | 50.1µM
COc1ccc(N2CCC(CNC(=S)Nc3c(C)cc(C)cc3C)C2)cc1 (centres undefined) | – | ? | 20µM | ? | 7.1µM | 35µM
CCOc1ccc(/C=N/NC(=O)c2ccoc2C)cc1OC | – | – | – | – | – | –
CC1CCN(S(=O)(=O)c2ccc(Cl)cc2)CC1 | – | – | – | – | – | –
Cn1c(N)c(C(=O)COC(=O)CSc2cccc3cccc(Cl)c23)c(=O)n(C)c1=O | – | – | ? | · | – | 50µM
CC1CCN(CC(=O)Nc2ccc(N3CCCCCC3)cc2)CC1 | ? | ? | 20µM | 10µM | 22µM | 20µM
OCCC1CN(Cc2cccc(C(F)(F)F)c2)CCN1Cc1ccccc1 (centres undefined) | · | – | – | – | – | –[11.4 µM]
Cc1ccc(N2C(=O)C(CC(=O)Nc3ccccc3)N(CCC3=CCCCC3)C2=O)cc1 (centres undefined) | · | · | ? | – | – | –
CCC(NC(=O)c1cc(COc2ccc(F)cc2Cl)on1)c1ccncc1 (centres undefined) | – | – | – | · | – | –
Fc1ccc(F)c(C2=NNC(=NCC3CCCO3)SC2)c1 (centres undefined) | – | – | ? | ? | – | –
O=C(CCN1C(=O)/C(=C/c2ccc(Cl)cc2)SC1=S)NCCCn1ccnc1 | · | – | 39.8µM | ? | – | –
SMILES | CtBP-E1A inh | Six1-Eya2 blk | BAZ2B block | G9a inh | HP1b chromo inh | JMJD2A Tudor
CC1Cc2cc(/C(O)=C3/C(=O)C(=O)N(Cc4cccnc4)C3c3cccc(O)c3)ccc2O1 (centres undefined) | · | – | – | ? | – | –
Cc1cccc(NC(=O)c2nc(S(C)(=O)=O)ncc2Cl)c1 | · | · | – | 8.9µM | – | –
COn1c(SC2CCCCC2)nc2ccccc2c1=O | – | – | – | 22µM | – | –
Fc1ccc(-n2c(=S)[nH]c3cccnc32)cc1 | – | – | – | · | 71µM | 16µM
CCOc1ccc2nc(NCCNC(=O)C3CC3)c(C)cc2c1 | – | – | – | 79.4µM | – | –
COc1ccc(C(=O)COC(=O)[C@H](C)Nc2ccc(C(F)(F)F)cc2[N+](=O)[O-])c(OC)c1 | – | – | 50µM | ? | – | –
Cc1ccc(-c2cc(C(=O)N3CCN(S(=O)(=O)c4ccc(Br)cc4)CC3)[nH]n2)c(C)c1 | · | · | – | – | – | –
CCOC(=O)C1CCN(Cc2ccc3ccccc3c2)CC1 | – | – | ? | ? | ? | 56µM
S=c1[nH]nc2ccccn12 | – | – | · | · | ? | 6.31µM
Cc1ccc2cc3c(N)c(C(=O)N4CCOCC4)sc3nc2c1 | – | – | – | 28µM | – | –
N=C(N)N1CCc2ccccc2C1 | · | · | – | –[12.7 µM] | · | ·
O=C1NC(=S)N/C1=C/c1ccc2c(c1)OCO2 | · | – | – | – | – | –
Cc1cnc(CNc2cc(-c3cccc(C#N)c3)ncn2)cn1 | · | · | · | –[0.501 µM] | · | ·
CN1N=C2c3ccccc3CCCC2C1c1ccc(F)cc1 (centres undefined) | – | – | – | 79.4µM | – | –
O=C1c2ccccc2C(=O)N1c1cncc2ccccc12 | · | · | · | · | · | –
CCOc1ccc(N(C)c2ccc(/C=C3/SC(=S)NC3=O)cc2)cc1 | – | – | 50.1µM | · | ? | 3.55µM
Cc1c(-c2ccc(F)cc2)nc(N)c(C#N)c1-c1cccnc1 | – | – | – | – | – | –
O=C(NCc1ccccc1)c1ccccc1C(=O)c1ncc[nH]1 | – | – | ? | 13µM | – | –
Cc1cc(C)c(Nc2nn3c(=O)c4cc5c(cc4nc3s2)OCO5)c(C)c1 | · | · | – | 2.2µM | ? | –
CN1CCN(C(=O)CN(C)S(=O)(=O)c2cc(Cl)ccc2Cl)CC1 | – | – | – | – | – | –
Cc1cc(C)nc(NS(=O)(=O)c2ccc(NC(=O)COc3ccc(Cl)cc3C)cc2)n1 | · | · | – | 10µM | – | –
COc1ccc(N=CC2CCCCC2=O)c([N+](=O)[O-])c1 (centres undefined) | ? | ? | · | · | 45µM | 25µM
CC(=O)OC1COC(N2CCc3cc(Br)c([N+](=O)[O-])cc32)C(OC(C)=O)C1OC(C)=O (centres undefined) | – | – | – | ? | – | –
COc1cc(C)ccc1OCCSc1nc2ccc(NC(=O)c3ccco3)cc2s1 | · | · | – | ? | – | –
COc1cc(NC(=O)c2nn(C)c3c2COc2ccccc2-3)cc(OC)c1OC | · | · | – | ? | – | –
CCOc1ccc(CN2CCN(C(=O)c3cccc4ccccc34)CC2)cc1 | – | – | 45µM | 14µM | ? | 25µM
CC(=O)Nc1cccc(NC(=O)Cn2cnc3c2c(=O)n(C)c(=O)n3C)c1 | · | · | – | – | – | –
